Laboratory results as given in PubChem BioAssay AID1508600 (Functional Genomics Laboratory (NCATS/FGL), 2020).
Hit rate of the full screen: of about 53,000 sequences, about 3,700 (7%) were called active. The sample as a whole holds a higher share of actives than the screen did. A number with no mark means an inactive call.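 How the source made its calls: active means gene knockdowns whose robust z-score for IL-1 alpha signal is at least 2 or at most -2, so actives lie on both sides; inactive means the rest.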

Assay: Components of the Cytosolic LPS Sensing Pathway: Gene Identification via Genome-wide siRNA Screen
Conditions: RAW264.7 macrophages, IL-1a HTRF, actives lie on both sides, screened at 100 nM (by protocol), cells primed 5 h with Pam3CSK4 first
Source text: Non-canonical inflammasome activation by cytosolic LPS is a critical component of the host response to Gram-negative bacterial infection, however we lack a comprehensive understanding of the cellular processes that control this pathway. Here we describe a genome-wide siRNA screen to identify genes regulating the mouse macrophage IL-1 alpha response to cytosolic LPS.
RAW264.7 cells were maintained in complete DMEM media, comprising DMEM with 4.5 g/L glucose, 10% FBS (Gemini Bio-Products, West Sacramento, CA), 2 mM Glutamine (Lonza) and 20 mM HEPES (Lonza), hereafter complete DMEM.
The RNAi screen was conducted in 384-well format using the Ambion Silencer Mouse Genome siRNA Library (#4391425), which consists of three unique, nonoverlapping, nonpooled siRNAs for each of 17,000 gene targets. siRNA reagents ([…]) were stamped into 384-well white flat-bottom microplates (Corning, 3570) using a Velocity11 VPrep liquid handling system (Agilent) integrated into a BioCel robotic platform (Agilent) in columns 1-22, leaving columns 23-24 empty for negative (Ambion, Negative control #1) and positive (mouse Casp4) controls, respectively. The median value of each plate's negative control column was used to normalize sample wells, and the positive control was used to assess transfection efficiency and assay performance.
Lipofectamine RNAiMAX Transfection Reagent ([…]; Invitrogen) was added in […] serum-free, antibiotic-free media to plate wells using a Thermo Scientific Matrix WellMate and Microplate Stacker. Plates were incubated for 45 min at room temperature to allow for the sufficient formation of siRNA-lipid complexes. Cells were seeded at a density of 1x10^4 cells per well in 20 microL media containing 20% (vol/vol) FBS without antibiotics. The final concentration of siRNA in each well was 100 nM. Cells were cultured for 48h at 37 degrees C in 5% CO2 before addition of […] of TLR ligand Pam3CSK4 for 5 hours. The medium was then removed, replaced with […] growth media and cell were transfected with […] of LipidA and TransIT-TKO (Mirus) for 24 hour. At the end of the LipidA treatment, […] of supernatant was transferred to a 384 Greiner Bio-one non-binding low volume plate and […] of IL-1a HTRF reagent (Cisbio, 62MIL1APEH) was added and incubated at room temperature overnight. The plates were read on an EnVision plate reader (PerkinElmer). Cell viability was measured by adding 20ul Cell Titer Glo to the original plate and running a luminescence read on the EnVision. The quantified IL-1a signal for each siRNA gene-targeted well was divided by the median of the negative control wells and multiplied by 100 to achieve a negative control normalized value for each well/siRNA. This normalized value was then used to generate a robust z-score by first taking the log of each value and then by subtracting the median and dividing by the […].

Going from GGGCUGUGAUCAAACAUGGTT against Ano9 to GGAAUUAUGAACAAAUUGCTT against H2-M9, the z-score rises from -1.38 to 0.702.

Going from GCCAACAAGCAUUCCAUUGTT against Mrap to GGAUACAUUAAGGUGCAAGTT against Aldh1a7, the z-score rises from -0.991 to 0.819.

Compared with GGCUGGCAAACUCAAAAAATT against Zfp385c, GCGAUCUAGAAAUUGACAATT against St13 is higher in z-score: -0.813 for the first, -0.59 for the second.

First: GGAAAAAGGAGGGUUUAGCTT against Tm4sf5
Second: CCCUUUAUUAUUCCACUGUTT against Olfr530
The z-score of the first is higher: 0.418 for the first, -1.12 for the second.

Going from CCAAGUUCACAAUUGUUCUTT against Gimap8 to CCUAAAGAAAGGUUAAAGATT against Sfr1, the z-score falls from -0.263 to -0.763.

Going from GCACUACCACUGUCAGCAATT against Ldb3 to CCAACACUACCAGAGAACGTT against Pfkfb1, the z-score falls from -0.734 to -0.808.

Going from CGAUAAAAGACCCAAAUUATT against Emx2 to GCAUGUGUCAAGAUGUCUGTT against Tec, the z-score falls from 1.86 to 1.36.

First: GGUCACAAACAGAUUAAUUTT against Ahcy
Second: GGUUUGAAUGUCACCGGCATT against Defb29
The z-score of the first is higher: -0.404 for the first, -1.22 for the second.

Going from GCCAUCACGAGCUAAAACCTT against Smad5 to GGUUUUUAGCCUGAGUGAGTT against Olfr688, the z-score rises from -1.91 to -1.8.

Going from GGAUUUCUCGGAAGUCGAGTT against Cd3e to GGUCUUUCAAGUUGCAUACTT against Lama1, the z-score falls from 0.517 to 0.491.

Going from GGAUGAACUAUACCAUGGCTT against Tmem132c to GGACGGUCUUGCCUUCUUCTT against Fam222a, the z-score falls from 1.07 to 0.901.

CGAUGACGGGAAAUAAUUUTT against Snx4 showed a z-score of -0.663.

For GGCCUCUAUCUUCCAACAATT against Tent4a, the z-score was -2.06 (active).
For GGCACAUGGAGUGGACAAGTT against Blvrb, the z-score was 3.2 (active).
With GCUUGACCCUACACUACAGTT against Olfr1121 the z-score was 2.47 (active).
In the case of GGACUGUGCAGUUAUUGUCTT against Psma6, the z-score is reported as -2.17 (active).
For CGAGCCCAUGUCAGAUCAGTT against Minar1, the z-score was -2.33 (active).
With GGAUGAGGAAAACUUCCAGTT against Mup5 the z-score was 2.61 (active).
In the case of GCUAUUUUUAUAAGGGCCATT against Sh2b2, the z-score is reported as 2.94 (active).
